Compound activity from PubChem.
Sfp PPTase inh – qHTS Assay for Inhibitors of Bacillus subtilis Sfp phosphopantetheinyl transferase (PPTase) | 4'-phosphopantetheinyl transferase ffp (Bacillus subtilis), Q9F4F7 | Biochemical Sfp PPTase activity, qHTS | Potency, µM, usual class: inhibitors | 3.5% of 310,000 active | AID 1490, 2009;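 further: the enzyme is Sfp with the accession as filed and its product quenches rhodamine fluorescence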
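Sfp 15 nM + cpd, 15 min RT; start w/ rhodamine-CoA 5 uM, BHQ-2-YbbR 12.5 uM (final); 50 mM Hepes pH 7.6, 10 mM MgCl2, 0.01% NP-40, 0.01% BSA; read 525/598 nm at 0 and 30 min.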
Tau fluor cs – Counterscreen qHTS for Inhibitors of Tau Fibril Formation, Fluorescence Polarization | tau K18 P301L Alexa594 fluorescence, heparin fibrillization | Potency, µM (titrated, usually from 57.7 µM) | 0.93% of 280,000 active | AID 1463, 2008; further: nearly all actives have a fitted effect of over 55% in size
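Human tau K18 P301L (15 uM unlabeled, 0.24 uM Alexa 594-labeled) in 100 mM sodium acetate pH 7 with 20 uM heparin, 6 hr at 37 C. ThT 30 uM added, 1 hr ambient; Alexa 594 FP and total fluorescence read at 555/632 nm.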
KDM4E inh – qHTS Assay for Inhibitors of Human Jumonji Domain Containing 2E (JMJD2E). Potency, µM (series often up to 57.1 µM), hits mostly inhibitors. Lysine-specific demethylase 4E (Homo sapiens), B2RXH2. 1.6% of 230,000 active. JMJD2E catalytic domain, FDH-coupled NADH fluorescence (FDH is formaldehyde dehydrogenase); further: nearly all actives have a fitted effect of over 50% in size
Target sequence (B2RXH2 1-337 limits assumed): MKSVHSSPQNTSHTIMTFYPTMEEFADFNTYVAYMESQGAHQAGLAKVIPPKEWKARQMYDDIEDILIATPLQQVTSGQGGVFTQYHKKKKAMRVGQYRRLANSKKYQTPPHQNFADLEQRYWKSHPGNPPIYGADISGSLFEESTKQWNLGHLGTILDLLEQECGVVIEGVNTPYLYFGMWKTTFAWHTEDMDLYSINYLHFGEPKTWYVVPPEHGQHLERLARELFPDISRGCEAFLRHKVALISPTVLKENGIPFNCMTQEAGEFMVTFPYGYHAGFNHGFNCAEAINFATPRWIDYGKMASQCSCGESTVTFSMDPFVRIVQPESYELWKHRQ
Coupling enz – qHTS Assay for Inhibitors of Fructose-1,6-bisphosphate Aldolase from Giardia Lamblia: Coupling assay counterscreen; coupling enzyme system counterscreen, AmpLite Red fluorescence; activity change, negative = inhibition, % at 58.2 µM, hits read low; 0.67% of 290,000 active; AID 2472, 2010; in the data active means activity change below about -30%
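Final compound at 57.5 uM, incubated 10 min at RT with coupling enzyme reagent (glyceraldehyde-3-phosphate), then 20 min with substrate and AmpLite Red detection. Fluorescence read at 525/598 nm; tests interference with the coupling assay, not aldolase inhibition.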
Tau fibril FP – qHTS for Inhibitors of Tau Fibril Formation, Fluorescence Polarization. Potency, µM (highest dose often 57.7 µM), most hits filed as inhibitors. 0.39% of 280,000 active. K18 P301L tau heparin fibrillization, Alexa594 FP, 6 h. Microtubule-associated protein tau (Homo sapiens), P10636; further: nearly all actives have a fitted effect of over 55% in size
Target sequence (P10636 561-689 P618L limits assumed): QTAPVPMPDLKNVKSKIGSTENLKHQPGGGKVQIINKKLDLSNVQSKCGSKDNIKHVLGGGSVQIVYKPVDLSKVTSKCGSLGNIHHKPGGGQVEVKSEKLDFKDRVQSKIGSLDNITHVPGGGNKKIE
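Read-out: fluorescence polarization of Alexa 594-labeled tau (0.24 uM), 555 nm excitation, 632 nm emission. Mixtures held 15 uM unlabeled K18 P301L, compound and 20 uM heparin, pH 7 acetate buffer, incubated 6 hr at 37 C.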
Tau fibril ThT – qHTS for Inhibitors of Tau Fibril Formation, Thioflavin T Binding. Microtubule-associated protein tau (Homo sapiens), P10636. recombinant tau K18 P301L (four-repeat tau fragment), heparin-induced fibrillization, ThT fluorescence. Potency, µM (titrated, usually from 57.4 µM), most hits filed as inhibitors. 2.1% of 270,000 active; further: nearly all actives have a fitted effect of over 55% in size
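Tau K18 P301L fragment (15 uM unlabeled plus 0.24 uM Alexa 594-labeled) in 100 mM sodium acetate pH 7 with compound, fibrillization induced by 20 uM heparin for 6 hr at 37 C. Thioflavin T (30 uM) added, fluorescence read after 1 hr (ex 450, em 510 nm).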
Hits are given with their value; [ ] = another dose, or the depositor's remark. An excerpt weighted towards active compounds, which were near 5.3% of everything screened. Unless noted, the call rests on the fitted dose curve; in most records, active means well fitted curve in the direction sought with a large enough effect; inconclusive means small, poorly fitted or top-dose-only effect, or another doubt; inactive means no such curve, though single readings can be large; an effect the other way counts as inactive or inconclusive.

Screening COC(=O)[C@H]1O[C@@H](c2cc(OC)c(C)c(OC)c2OCc2ccccc2)[C@H](C)[C@H]2O[C@@]12C returned Sfp PPTase inh inactive, Tau fluor cs inactive, KDM4E inh inactive, Coupling enz inactive, Tau fibril FP inactive and Tau fibril ThT inactive.
For CC(c1ccncn1)N(C)Cc1nc(-c2ccc(C(F)(F)F)cc2)no1 (centres undefined) the results were Sfp PPTase inh inactive, Tau fluor cs inactive, KDM4E inh inactive, Coupling enz inactive, Tau fibril FP inactive and Tau fibril ThT inactive.
For O=[N+]([O-])c1ccc2nc(-c3ccncc3)[nH]c2c1 the results were Sfp PPTase inh inactive, Tau fluor cs inactive, KDM4E inh inactive, Coupling enz inactive, Tau fibril FP inactive and Tau fibril ThT inactive.
`O=C(Oc1ccc(Cl)c2cccnc12)c1cccc([N+](=O)[O-])c1` gave Sfp PPTase inh inactive, Tau fluor cs inactive, KDM4E inh inconclusive, Coupling enz inactive, Tau fibril FP inactive and Tau fibril ThT inactive.
For CCc1ccc(-n2nc(CO)c(C(=O)NC)n2)cc1 the results were Tau fluor cs inactive, Tau fibril FP inactive and Tau fibril ThT inactive.
For CCOC(=O)c1ccc(Nc2nc(N)c3cc(OC)c(OC)cc3n2)cc1 the results were Sfp PPTase inh 79.4µM, Tau fluor cs inconclusive, Coupling enz inactive, Tau fibril FP inconclusive and Tau fibril ThT inconclusive.
Screening FC(F)OC(Cl)C(F)(F)F (centres undefined) returned Sfp PPTase inh inactive.
`Cc1ccc(NC(=O)C(OC(=O)c2ccc(NC(N)=O)cc2)c2ccccc2)cc1Cl` (centres undefined) gave Sfp PPTase inh inactive, Tau fluor cs inconclusive, KDM4E inh inactive, Coupling enz inactive, Tau fibril FP 13µM and Tau fibril ThT inconclusive.
Screening C/C(CCC1CC(C)OC1=O)=N/Nc1nc(-c2ccccc2)cs1 (centres undefined) returned Sfp PPTase inh 50µM, Tau fluor cs inconclusive, KDM4E inh inactive, Coupling enz inactive, Tau fibril FP inconclusive and Tau fibril ThT 28µM.
For COC(=O)c1cccc(OCC(O)Cn2cnc3cc(C)c(C)cc32)c1 (centres undefined) the results were Sfp PPTase inh 89µM, Tau fluor cs inactive, KDM4E inh inactive, Coupling enz inactive, Tau fibril FP inactive and Tau fibril ThT inactive.
CC1=C(C)C(=O)C(C(CCCCCC(=O)O)c2ccccc2)=C(C)C1=O (centres undefined) was read as Sfp PPTase inh inactive.
Screening CCOC(=O)CSc1nc2c(sc(=S)n2-c2ccccc2)c(=O)n1-c1ccc(OC)cc1OC returned Sfp PPTase inh 32µM and Coupling enz inactive.
For CCOC(=O)C1=C(C)N(c2ccc(OCC)cc2)C(=O)/C1=C\c1ccco1 the results were Sfp PPTase inh 50.1µM, Tau fluor cs inactive, KDM4E inh inactive, Coupling enz inactive, Tau fibril FP inconclusive and Tau fibril ThT 14.1µM.
Screening CNC(=S)N1CCN(c2ccc([N+](=O)[O-])cc2)CC1 returned Sfp PPTase inh inactive, Tau fluor cs inactive, KDM4E inh inactive, Tau fibril FP inactive and Tau fibril ThT 5.6µM.
For CCn1c(CN2CCN(c3cccc(Cl)c3)CC2)nc2c1c(=O)[nH]c(=O)n2C the results were Tau fluor cs inactive, Tau fibril FP inactive and Tau fibril ThT inactive.
CC[C@H](C)[C@H](NC(=O)[C@H](Cc1ccc(O)cc1)NC(=O)[C@H](Cc1cnc[nH]1)NC(=O)[C@H](CCCNC(=N)N)NC(=O)[C@H](CC(C)C)NC(=O)[C@H](C)NC(=O)[C@@H](N)CO)C(=O)N[C@@H](CC(N)=O)C(=O)N[C@@H](CC(C)C)C(=O)N[C@H](C(=O)N[C@H](C(=O)N[C@@H](CCCNC(=N)N)C(=O)N[C@@H](CCC(N)=O)C(=O)N[C@@H](CCCNC(=N)N)C(=O)N[C@@H](Cc1ccc(O)cc1)C(N)=O)[C@@H](C)O)[C@@H](C)CC was read as Sfp PPTase inh inactive and Coupling enz inactive.
O=C(Nc1ccc(Cl)cc1)[C@@H]1[C@@H]2C(=O)N(c3ccc(Cl)cc3)C(=O)[C@@H]2[C@H]2C=CC=NN21 was read as Sfp PPTase inh 45µM, Tau fluor cs inactive, KDM4E inh inactive, Coupling enz inactive, Tau fibril FP inactive and Tau fibril ThT inconclusive.
`COc1ccc(-n2c(N)c(C(=O)NCC3CCCO3)c3nc4ccccc4nc32)c(OC)c1` (centres undefined) gave Sfp PPTase inh inactive, Tau fluor cs inconclusive, KDM4E inh inconclusive, Coupling enz -30, Tau fibril FP inactive and Tau fibril ThT 28µM.
CC1=NN(c2ccc(Cl)cc2)C(=O)C1C(c1cccc(O)c1)c1c(C)[nH]n(-c2ccc(Cl)cc2)c1=O (centres undefined) was read as Sfp PPTase inh inactive, Tau fluor cs inconclusive, KDM4E inh 3.2µM, Coupling enz inactive, Tau fibril FP inactive and Tau fibril ThT inconclusive.
Screening COc1cc(/C=C(\C#N)C(=O)N2CCCCC2)ccc1O returned Sfp PPTase inh inactive and Coupling enz inactive.
For CC(=O)Oc1cc2c(C(=O)NCCCN3CCOCC3)c(C)oc2c2ccccc12 the results were Sfp PPTase inh inactive, Tau fluor cs inactive, KDM4E inh inactive, Coupling enz -38, Tau fibril FP inactive and Tau fibril ThT inconclusive.
Cc1cc(Nc2cccc(C(F)(F)F)c2)nc2ccc(NC(=O)Cc3ccc(Cl)cc3)cc12 was read as Tau fluor cs 7.94µM[quencher], Tau fibril FP inconclusive and Tau fibril ThT inconclusive.
`Cc1ccc(S(=O)(=O)Oc2ccccc2/C=N/NC(=O)c2c(Cl)cnn2C)cc1` gave Sfp PPTase inh inactive, Tau fluor cs inactive, KDM4E inh inactive, Coupling enz inactive, Tau fibril FP inactive and Tau fibril ThT inactive.
Cc1ccsc1C=C1C(=O)c2ccccc2C1=O was read as Sfp PPTase inh inactive, Tau fluor cs inconclusive, KDM4E inh inactive, Coupling enz inactive, Tau fibril FP inactive and Tau fibril ThT 14µM.
For COc1ccccc1CC(=O)Nc1ccc2c(C)cc(=O)oc2c1 the results were Sfp PPTase inh inactive and Coupling enz inactive.
Screening COc1ccc(-c2nc(C#N)c(N3CCc4ccccc4C3)o2)cc1OC returned Sfp PPTase inh inactive, Tau fluor cs inconclusive, KDM4E inh inconclusive, Tau fibril FP inactive and Tau fibril ThT inconclusive.
Screening O=C(Nc1ccc(F)cc1)Nc1ccccc1N1CCCCC1 returned Sfp PPTase inh inactive, Tau fluor cs inactive, KDM4E inh inactive, Coupling enz inactive, Tau fibril FP inactive and Tau fibril ThT inactive.
